# According to PubChem BioAssay AID651820 (National Center for Advancing Translational Sciences (NCATS), 2012):
# About 12,000 (3.5%) of roughly 340,000 compounds were called active. Roughly 18% stayed inconclusive and do not appear here. Calls follow the shape of the dose curve; as a rule, active = well fitted inhibition curve with a large enough effect; inconclusive = small, poorly fitted or top-dose-only effect, or another doubt; inactive = no such curve, though single readings can be large or run the other way. The full list was thinned out, with actives kept by preference.
# Assay: qHTS Assay for Inhibitors of Hepatitis C Virus (HCV)
# Details: Huh7.5.1 HCVcc-Cre infection, luciferase reporter, 44 h; series mostly up to 41.8 µM; activity change, negative = inhibition: at the top concentration
# How it was run: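 Antiviral activity was scored by luciferase reporter output from cells infected with HCVcc-Cre (~0.5 moi) in presence of compound, 44 h infection period, cells seeded 1,000/well 4 h prior.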
# % is scaled to controls: 0 for no effect and ±100 for the full control effect; potency is read from the fitted curve at half-maximal effect.
Structure (SMILES),"activity change, negative = inhibition",Potency
CC(C)N(Cc1nnc(-c2ccc(Cl)cc2)o1)C(=O)C1=COCCO1,-0.237% [at 8.37 µM] (inactive),–
COc1ccc(Cl)cc1C(=O)OCC(=O)NCc1cccs1,9.75% (inactive),–
O=C(NCC1CCCO1)c1ccc(S(=O)(=O)Nc2ccc(F)cc2)cc1 (stereo not drawn),9.57% (inactive),–
N#Cc1c(-c2ccccc2)nc(SCc2cccc(C(F)(F)F)c2)[nH]c1=O,-2.24% (inactive),–
CC(=O)Cn1cnc2c(cnn2-c2ccccc2)c1=O,-0.203% (inactive),–
C[C@H](NC(=O)c1[nH]cnc1C(=O)Nc1nccs1)c1ccccc1,7.12% (inactive),–
Cc1ccc(NC(=O)C2CC2)cc1S(=O)(=O)N1CCOCC1,7.05% (inactive),–
CCOC(=O)c1ccc(NC(=O)CS(=O)(=O)c2cn(CC)c3ccccc23)cc1,–,14.1 µM (active)
COc1cc2ccccc2cc1C(=O)N(CCN(C)C)c1nc2c(F)cccc2s1,–,14.1 µM (active)
O=C(OCC(=O)N1CCN(C(=O)c2ccco2)CC1)c1c(Cl)cccc1Cl,16.5% (inactive),–
CCOC(=O)c1ccccc1OC(=O)Oc1ccccc1C(=O)OCC,-20.5% (inactive),–
C=CCCC(=O)Nc1nc(C)c(-c2csc(Nc3ccc(Cl)cc3)n2)s1,–,11.2 µM (active)
COc1ccc(OCc2cccc(C(=O)N3CCCC3)c2)cc1,-19.1% (inactive),–
COC(=O)[C@]1(C)N[C@H](c2ccc(-c3ccc(Cl)c(Cl)c3)cc2)[C@@H]2C(=O)N(C)C(=O)[C@@H]21,-8.54% (inactive),–
O=C(CNC(=O)c1n[nH]c2ccccc12)Nc1cc(Cl)ccc1Cl,3.28% (inactive),–
CN(c1cccc(NC(=O)Nc2ccc(Cl)cc2)c1)S(C)(=O)=O,–,10 µM (active)
CNC(=O)c1ccsc1NC(=O)c1ccc(S(=O)(=O)N2CCOCC2)cc1,-5.81% (inactive),–
Cc1ccc(CNC(=O)c2cccc3c2C(=O)c2ccc(N4CCC(C)CC4)cc2S3(=O)=O)cc1,–,10 µM (active)
Cc1nnc(NC(=O)C(c2ccccc2)c2ccccc2)s1,-1.93% (inactive),–
Cc1ccc(N2CC(C(=O)Nc3ccc(S(=O)(=O)N4CCCC4)cc3)CC2=O)cc1C (stereo not drawn),0.4% (inactive),–
COc1ccc(N2CCN(S(=O)(=O)c3ccc4c(c3)NC(=O)C(C)C(=O)N4)CC2)cc1 (stereo not drawn),0.721% (inactive),–
O=c1[nH]c(SCc2cccc(F)c2)nc2ccccc12,-6.28% (inactive),–
OCC1(Cc2ccccc2)CCN(Cc2cc3ccccc3o2)CC1,1.23% (inactive),–
CCOC(=O)c1c(NC(=O)C(C)Sc2c[nH]c3ccccc23)sc2c1CCC2 (stereo not drawn),–,11.2 µM (active)
CCOC(=O)c1sc(=NC(=O)c2ccc(Br)cc2)n(C)c1C,23.1% (inactive),–

Structure (SMILES),"activity change, negative = inhibition",Potency
Cc1ccc(Nc2nc(N)nc(CN3CCN(Cc4ccccc4)CC3)n2)cc1Cl,-23.6% (inactive),–
CCCCCCCCn1c2c(c(=N)c3c1CCC3)CCCC2,–,3.98 µM (active)
CC(NC(=O)COC(=O)Cn1cc(C(F)(F)F)ccc1=O)c1ccccc1 (stereo not drawn),15.9% (inactive),–
COc1cc(OC)cc(C(=O)NCC(=O)OCC(=O)NC(C)CCc2ccccc2)c1 (stereo not drawn),4.6% (inactive),–
CC(=O)Nc1ccc(S(=O)(=O)N2CCN(c3ccc([N+](=O)[O-])c(NCCN4CCOCC4)c3)CC2)cc1,-11.2% (inactive),–
COCCNc1nnc(SCC(=O)NNC(=O)c2ccco2)s1,-1.76% (inactive),–
CCOc1ccc(NC(=O)Nc2cc(C)on2)cc1,0.646% (inactive),–
COc1cc2c(cc1CNC[C@H]1O[C@@H](n3cnc(C(N)=O)n3)[C@H](O)[C@@H]1O)OCO2,7.98% (inactive),–
Cc1nc2ccc(NC(=O)C3CCCCC3)cc2s1,15.5% (inactive),–
CN(CCc1ccccc1)C(=O)c1cccc(NC(=O)Cc2cccc(NC(=O)C3CCCN(C(=O)C4CCC4)C3)c2)c1 (stereo not drawn),–,10 µM (active)
N=C1C(c2nc3ccccc3s2)=C(O)CN1NC(=O)c1ccc([N+](=O)[O-])cc1,–,11.2 µM (active)
O=C(NCc1ccccc1)C1=C[C@@H](c2ccccc2)C[C@@H](OCCCCO)O1,6.06% (inactive),–
S=C(Nc1ccc(Cl)cc1Cl)N1CCCC1,9.86% (inactive),–
CN(O)C(=S)c1ccccc1,-10.2% (inactive),–
c1c2c(cc3sc(N4CCCCC4)nc13)OCCO2,-2.95% (inactive),–
COc1cccc(CN(C)CC(=O)Nc2ccccc2C(=O)Nc2ccccc2)c1,-12.5% (inactive),–
COC(=O)Cc1ccc(OCC(=O)NC2CCCC2)cc1,4.31% (inactive),–
CC(NC(=O)COC(=O)c1ccc2ccccc2n1)c1ccccc1 (stereo not drawn),14.5% (inactive),–
Nc1cc(=O)n(Cc2ccccc2)c(=O)n1Cc1ccccc1,19.8% (inactive),–
CC(=O)Nc1ccc(C(=O)NNC(=O)CCCCC(=O)NNC(=O)c2ccc(NC(C)=O)cc2)cc1,10.3% (inactive),–
Cc1ccc(S(=O)(=O)N2CCN(C(=O)COC(=O)/C=C/c3cccc(Cl)c3)CC2)c(C)c1,-24.1% (inactive),–
O=C(Nc1ccccc1)Nc1ccc(C(F)(F)F)cn1,-9.65% (inactive),–
COc1ccc(S(=O)(=O)N2CCOCC2)cc1NC(=O)CSc1nnc(NC2CC2)s1,6.7% (inactive),–
CCN1CCN(c2c(Cl)cccc2NC(=O)c2ccc(Br)o2)CC1,-19.6% (inactive),–
O=C(NCc1ccccc1)c1cccc(NC(=O)C2CCCCC2)c1,-17.2% [at 8.37 µM] (inactive),–

Structure (SMILES),"activity change, negative = inhibition",Potency
CN1CCN(c2nc(Nc3ccc(O)cc3)nc3ccccc23)CC1,-19.8% (inactive),–
O=C(CNC(=O)c1ccccc1Br)NCCSc1ccc(Br)cc1,-3.3% (inactive),–
CC(CNC(=O)Cn1cnc2c(OCc3ccccc3)ncnc21)c1ccccc1 (stereo not drawn),2.55% (inactive),–
CCCC[C@@H]1CN=C(N)N1CCc1cccc(F)c1,10.7% (inactive),–
Cc1ccnc(SCC(=O)Nc2cccc(S(=O)(=O)N3CCOCC3)c2)n1,2.31% (inactive),–
CC1(C)Cc2ccccc2/C(=C/C(=O)c2ccccc2)N1,–,14.1 µM (active)
COc1cccc(-n2c(SCC(=O)NC3CCS(=O)(=O)C3)nc3ccccc3c2=O)c1 (stereo not drawn),21.3% (inactive),–
CN(C)C(=O)COC(=O)c1cccc(S(=O)(=O)N2CC3(C)CC2CC(C)(C)C3)c1 (stereo not drawn),6.74% (inactive),–
CCOc1ccc(C(=O)NC2CCN(C(=O)Nc3ccccc3OC)CC2)cc1,0.244% (inactive),–
CC(=O)Oc1ccc(C(=O)Nc2nccs2)cc1,10.5% (inactive),–
COc1ccc(CCNC(=O)c2ccc3c(c2)NC(=O)C(N2CCOCC2)S3)cc1OC (stereo not drawn),-4.67% (inactive),–
COc1ccc(C(=NN)c2ccc(OC)cc2)cc1,1.54% (inactive),–
CN(Cc1ccc(CNC[C@H]2O[C@@H](n3cnc4c(N)ncnc43)[C@H](O)[C@@H]2O)o1)S(C)(=O)=O,35.2% (inactive),–
CCc1c(Nc2ccccc2C)nc(N)[nH]c1=O,7.29% (inactive),–
CCCCC(=O)Nc1nc(C)c(-c2csc(Nc3ccc(Cl)cc3)n2)s1,–,8.91 µM (active)
COc1cccc(/C=N/Nc2cc(C)nc(-c3ccccc3O)n2)c1O,–,12.6 µM (active)
CCOc1cc(/C=N/Nc2cc(C)nc3ccc(C)cc23)ccc1O,–,10 µM (active)
CC[C@]12c3[nH]c4cc(CCC(=O)N(C)C)ccc4c3CCN1C(=O)[C@@H](CC(=O)NCCCN(C)C)C[C@@H]2C(=O)N1CCN(C(=O)c2ccco2)CC1,7.67% (inactive),–
O=C(N/N=C/c1sc(N2CCCCC2)nc1-c1cccs1)c1cccnc1,–,11.2 µM (active)
CCCOc1ccc(Cc2c(Cl)nc(SC)nc2NC)cc1,–,2.82 µM (active)
Cc1ccc(NS(=O)(=O)c2ccc3c(c2)n(C)c(=O)c(=O)n3C)c(C)c1,7.94% (inactive),–
O=C1C=C(c2ccnc3cc(Cl)ccc23)C[C@@H](c2ccc3c(c2)OCO3)C1,–,3.16 µM (active)
COc1ccc(/C=C(\NC(=O)c2ccccc2)C(=O)NCCN2CCOCC2)cc1OC,11.8% (inactive),–
Cc1cc(C)cc(NC(=O)C(c2ccccc2)N2CCN(CC(=O)N3CCCC3)CC2)c1 (stereo not drawn),-20.3% (inactive),–
COc1ccc(C(=O)Nc2cc(S(=O)(=O)N3CCCC3)ccc2Cl)cc1,-7.01% (inactive),–

Structure (SMILES),"activity change, negative = inhibition",Potency
CCCCNC(=O)C(C)N(CCN(C)C)C(=O)CCCN1C(=O)NC(c2ccc(Cl)cc2)C(C(=O)OCc2ccccc2)=C1C (stereo not drawn),–,11.2 µM (active)
Nc1c(-c2ccccc2)nnn1Cc1ccccc1,0.76% (inactive),–
CCc1nn(CCCN2CCN(c3cccc(Cl)c3)CC2)c(=O)n1CCOc1ccccc1,–,10 µM (active)
CCC1Nc2ncnc(N3CCN(c4ccccc4)CC3)c2N(Cc2ccc(Cl)cc2)C1=O (stereo not drawn),-52.3% (inactive),–
O=C(CSc1nc2[nH]ncc2c(=O)n1-c1ccccc1)N1CCCc2ccccc21,-4.01% (inactive),–
O=C(CSc1nc(-c2ccccc2)cs1)Nc1cccc([N+](=O)[O-])c1,–,11.2 µM (active)
CC(NC(=O)CSc1nc2c(cc1C#N)CN(C)CC2)c1ccccc1 (stereo not drawn),-20.5% (inactive),–
COCCn1cnnc1SCC(=O)Nc1cccc(S(=O)(=O)N2CCCCC2)c1,-6.89% (inactive),–
CC(C=Cc1ccccc1)=NNS(=O)(=O)c1ccc([N+](=O)[O-])cc1,-8.84% (inactive),–
O=C1c2ccccc2C(=O)N1CCCCCCN1C(=O)c2ccccc2C1=O,7.88% (inactive),–
Cc1c(Cl)c([N+](=O)[O-])nn1CCCC(=O)Nc1cc(Cl)ccc1Cl,-20.9% (inactive),–
Cc1noc(C)c1NC(=O)Nc1cccc2c1O[C@H](CN(C)S(=O)(=O)c1c(C)noc1C)[C@@H](C)CN([C@H](C)CO)C2=O,2.45% (inactive),–
O=C1CC(c2ccccc2)C(=O)N2C(=O)CC(c3ccccc3)C(=O)N12 (stereo not drawn),17.1% (inactive),–
CCOc1ccc(C(=O)CCC(=O)Nc2ccncc2)cc1,0.752% (inactive),–
CCOc1ccc(CNC(=O)C2CCCN(c3nnc(C)c4c(C)n(-c5ccccc5)nc34)C2)cc1 (stereo not drawn),-15.1% (inactive),–
CCCCN1C(=O)C(=O)N(CC(=O)Nc2cccc(C(C)=O)c2)C1=O,11.1% (inactive),–
CCc1ccc2oc(-c3ccc(N)cc3)nc2c1,–,12.6 µM (active)
N#CC1(NC(=O)COC(=O)CSc2ccc(F)cc2)CCCCC1,-8.69% (inactive),–
Cc1ccc(NC(=O)c2ccccn2)cc1S(=O)(=O)N1CCOCC1,-0.0506% (inactive),–
CCOC(=O)c1ccc(NC(=O)Cn2nnc(-c3ccc(C)cc3)n2)cc1,-24.7% (inactive),–
CN(C)/N=C/c1cn(-c2ccccc2)nc1-c1cccnc1,-5.06% (inactive),–
CN(C(=O)CN1C(=O)NC(C)(CCc2ccccc2)C1=O)c1ccccc1 (stereo not drawn),16.1% (inactive),–
CCOC(=O)C1(Cc2cccc(OC)c2)CCN(C(C)CC(C)(C)O)CC1 (stereo not drawn),-11% (inactive),–
